Screening data from PubChem.
mcGAS inh – mouse cGAS inhibition by luminescence; Q8C6L5; recombinant cGAS, Kinase-Glo ATP depletion luminescence; inhibition, % at 12.5 µM; 160,000 compounds, 0.15% hits; AID 1259399;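 further: 0% = negative control wells and 100% = reference inhibitor with no enzyme activity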
Target sequence (Q8C6L5 whole entry, looked up): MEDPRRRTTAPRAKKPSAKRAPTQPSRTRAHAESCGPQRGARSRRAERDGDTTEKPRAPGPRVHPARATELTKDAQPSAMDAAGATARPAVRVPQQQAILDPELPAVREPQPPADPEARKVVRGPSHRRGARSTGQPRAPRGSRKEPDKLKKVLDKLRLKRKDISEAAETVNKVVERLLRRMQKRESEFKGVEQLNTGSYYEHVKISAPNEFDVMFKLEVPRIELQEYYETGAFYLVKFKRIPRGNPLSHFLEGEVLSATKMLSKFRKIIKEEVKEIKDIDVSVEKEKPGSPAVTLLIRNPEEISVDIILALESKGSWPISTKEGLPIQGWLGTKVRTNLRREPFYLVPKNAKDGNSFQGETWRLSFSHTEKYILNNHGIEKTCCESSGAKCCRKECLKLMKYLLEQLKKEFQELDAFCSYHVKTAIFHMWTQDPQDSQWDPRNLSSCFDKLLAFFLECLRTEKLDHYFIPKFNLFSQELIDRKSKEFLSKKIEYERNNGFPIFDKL
NPYLR7 agonist – activates Aedes aegypti NPYLR7 receptor; HEK293T NPYLR7/Galpha15, GCaMP6s calcium fluorescence; activation, % at 10 µM; 270,000 compounds, 0.15% hits; in the data active means activation above about 40%;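 further: 0% = vehicle and 100% = reference agonist at the receptor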
hcGAS inh – blocks human cGAS activity; Q8N884; recombinant h-cGAS, ATP depletion, Kinase-Glo luminescence; inhibition, % at 12.5 µM; 290,000 compounds, 0.081% hits; AID 1259398;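 further: 0% = vehicle reaction and 100% = reaction without DNA for no activity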
Numbers without * were called inactive; · = not tested or not shown; + = active, no number; ! = not active in a repeat. Rows were chosen to be rich in hits. Some 0.24% of all compounds tested hit in one or more screens of this group. Unless noted, no stated cut-off is given here; in the data, active means inhibition above about 40%; inactive means the rest.

SMILES | mcGAS inh | NPYLR7 agonist | hcGAS inh
COCc1cc(C)nc(NN=Cc2ccc(-c3ccc(Br)cc3)o2)c1C#N | 1 | -25 | 2
C=CCSc1ccccc1NC(=O)Cn1nnc(-c2ccc(Cl)cc2)n1 | · | -2 | -6
COc1nc2nc(N)nc(N)c2nc1C | · | 3 | 0
O=c1c(O)c(-c2ccc(O)cc2O)oc2cc(O)cc(O)c12 | 7 | 5 | -7
CC1CCc2c(sc(NC(=O)CN3CCN(Cc4ccc(Cl)s4)CC3)c2C#N)C1 (configuration not stated) | · | -9 | -3
N#C/C(=C/c1ccc(N2CCCCCC2)o1)c1ccc(F)cc1 | · | 88* | -9
COc1ccccc1N=c1oc2ccc3ccccc3c2cc1-c1nc2ccccc2[nH]1 | · | -3 | -1
CCCCC(=O)Nc1sc2c(c1-c1nc3ccccc3s1)CCN(C(C)=O)C2 | · | 3 | -1
Cc1cc(Cl)cc2c3c([nH]c12)CCC(NC(=O)c1cccc(C#N)c1)C3 (configuration not stated) | -8 | 11 | -7
COc1ccc(CCNC(=O)c2ccccc2N2CCC(NC(=O)c3ccc(OC)c(OC)c3)CC2)cc1OC | -3 | 8 | 0
Cc1nc2ncccc2cc1C(=O)N1CCC2(CCNC(=O)CC2)CC1 | · | 55* | -2
O=C(c1ccco1)N1CCN(C2=NN=C(c3cccs3)CS2)CC1 | -5 | 2 | 0
O=C(CN1CCc2ccccc2C1)N1N=C(c2ccccc2F)CC1c1ccc(Cl)cc1 (configuration not stated) | -3 | 15 | 60*
N#CC(C#N)=C1C=C2CC(=NCc3ccccc3)CCC2CC1 (configuration not stated) | · | 36 | -4
O=C(CC(c1cccc([N+](=O)[O-])c1)c1c[nH]c2ccccc12)NC1CC1 (configuration not stated) | -5 | 41* | -6
O=C(O)c1cc(Br)c2ccccc2c1O | 68* | -6 | 39
CN(Cc1ccc(C(F)(F)F)cc1)c1ncc(S(N)(=O)=O)s1 | · | 8 | -7
CCn1cc(C(=O)O)c(=O)c2cnc(N3CCNCC3)nc21 | -7 | 70*! | -4
CC(c1ccccc1)N(Cc1cc(NC(=O)c2cccc(F)c2)ccc1N(C)C)C(=O)c1ccccc1Cl (configuration not stated) | 1 | -12 | -4
COc1cccc(C(=O)N2CCC(C(Cc3ccccc3)N(C)C(=O)c3cccs3)CC2)c1OC (configuration not stated) | -13 | 17 | -6
CNC(c1ccc(Cl)cc1)c1ccc(Cl)cc1 | -9 | -2 | -5
O=C(NCCN1CCCCC1)c1cc2n(n1)CCN(Cc1cccc(C(F)(F)F)c1)C2=O | 47* | -6 | 7
Cc1cc(N2CCN(c3ccccc3F)CC2)nc(-n2cc([N+](=O)[O-])cn2)n1 | -6 | 4 | 0
Cc1cc(C)nc(SCc2cc(=O)c(OC(=O)Cc3ccccc3)co2)n1 | 87* | -13 | 3
Nc1c2ccccc2nc2ccccc12 (tested in a mixture with another compound) | · | -26 | 55*
SMILES | mcGAS inh | NPYLR7 agonist | hcGAS inh
N#CC1C(=N)Oc2cc(N)ccc2C1c1ccccc1I (configuration not stated) | · | 26 | -3
CCOC=C(C#N)c1nc(C)cs1 | · | 84* | -3
Cc1c(C(=O)Nc2c(N)nc(SCc3cccc(Cl)c3)[nH]c2=O)cccc1[N+](=O)[O-] | -5 | -1 | 0
CC(C)c1ccccc1NC(=O)c1ccc(-c2ccccc2CO)o1 | · | 0 | 0
COc1cc(C=C(C#N)S(=O)(=O)c2ccc(Cl)cc2)cc2c1OCCO2 | · | 1 | -4
O=C(c1sccc1-c1ccccc1)N1CCN(CC2CCCO2)CC1 (configuration not stated) | -15 | -2 | -7
Cc1nc2c(c(C)c1CC(=O)N1CCCC(C)C1)c(=O)[nH]n2C (configuration not stated) | · | 4 | -17
COc1cccc(C2CN(C(=O)CC(C)(C)C)CC2C(=O)NCc2ccccn2)c1OC (configuration not stated) | · | 5 | +
Cc1cccc(C)c1Nc1c(C2CCCCC2)nc2ncccn12 | -3 | 9 | 0
O=C(C1CC=CCC1C(=O)N1CCc2ccccc2C1)N1CCc2ccccc2C1 (configuration not stated) | -3 | -7 | -6
Cc1ccc(O)c(CN2CCCn3cccc3C2c2ccc(Cl)cc2)c1 (configuration not stated) | -6 | 19 | -8
Cc1cc(=S)n2c([nH]c3ccccc32)c1C#N | · | -8 | 41*
COc1ccc(CCOc2nc(-c3ccccc3F)n(-c3ccc(NC(=O)c4ccco4)cc3)n2)cc1 | -5 | 1 | -2
O=C(O)c1cccnc1S(=O)(=O)C(F)(F)F | · | 10 | -8
c1ccc(Nc2ccc3c(C4CC4)noc3n2)cc1 | -5 | 2 | -4
O=[N+]([O-])c1cccc(C(Nc2nc3c(s2)CCCC3)c2ccc3cccnc3c2O)c1 (configuration not stated) | 2 | -2 | 42*
CC1C(=O)c2cccc3c(=O)n(-c4ccccc4)c(O)c(c23)C1=O (configuration not stated) | · | 83* | 4
